Data published in PubChem BioAssay (NCI).
About 83,000 compounds went through this panel and 20% of them were active in at least one assay; those are over-represented in the sample as a whole.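 The test compound was applied at a single concentration to cells in 96-well plates for 48 hours, and percent growth was recorded.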 Activity calls are given as the source filed them. How the source made its calls: active means growth percent below 10; inactive means the rest.

These compounds were tested on MDA-MB-468 breast (assay: NCI-60 one-dose screen, 48 h (100 = growth as untreated, 0 = no growth, -100 = all killed)). Conditions: 10 µM unless noted.
`COc1cnc2c(c1)C(=O)c1c-2n(CCCN2CCNCC2)c(=O)c2cc(F)ccc12` was tested, and the growth was -27.9% (active). In the case of `Cc1c(Cl)cccc1NC(=O)c1sc2nc3c(cc2c1N)COCC3`, the growth was 17.7% (inactive). `CCO/C=N/C1=C(C#N)C(c2ccc(Cl)cc2)c2c(c3ccccc3n(C)c2=O)O1` (stereo not given) was tested, and the growth was 54% (inactive). With `CCN1/C(=C/C=C/C=C/c2sc3ccccc3[n+]2CC)Sc2ccccc21` the growth was -81% (active). In the case of `c1csc(-c2nc(-c3cc4ccccc4c(N4CCOCC4)n3)cs2)c1`, the growth was 5.77% (active). `COc1ccc(/C(=C\c2ccc3c(c2)OCO3)C(=O)Nc2nc3ccc(F)cc3s2)cc1OC` was tested, and the growth was 115% (inactive). For `O=C(Nc1ccc(Nc2cc(Nc3ccccc3)ncn2)cc1)Nc1cc(C(F)(F)F)ccc1F`, the growth was 55.3% (inactive). `C=C(c1ccc(C(=O)NCCCn2ccnc2)cc1)c1cc2c(cc1C)C(C)(C)CCC2(C)C` was tested, and the growth was -5.41% (active). With `Cc1ccc(NS(=O)(=O)c2ccc3c(c2)C(=O)CC(c2ccc(C(=O)C(C)C)cc2)N3)cc1C` (stereo not given) the growth was -3.79% (active). For `Clc1ccc(-n2cnc3c(Cl)ncnc32)cc1Cl`, the growth was 48.3% (inactive). For `COC(=O)c1nc(-c2ccccc2)oc1S(=O)(=O)N(C)CCO`, the growth was 6.31% (active). In the case of `Cc1ccc(S(=O)(=O)c2nc(-c3ccccc3)oc2S(C)(=O)=O)cc1`, the growth was -59.3% (active). `CN(C)CCCOc1c2ccccc2nc2c1oc1ccc(Cl)cc12` was tested, and the growth was -3.66% (active). `COc1ccc(/C(C)=N/NC(=O)CSc2nc3ccccc3c(=O)n2Cc2ccc(S(N)(=O)=O)cc2)c(OC)c1` was tested, and the growth was 93.9% (inactive). `Cc1cnc(Nc2ccc(OCCN3CCCC3)cc2)nc1Nc1cccc(S(=O)(=O)NC(C)(C)C)c1` was tested, and the growth was -16.6% (active). For `COCCc1n(Cc2ccc3ccccc3c2)c2ccccc2[n+]1Cc1ccc2ccccc2c1`, the growth was -23.4% (active). `CCN(CC)C(CC(=O)c1ccccc1)C(=O)c1ccccc1` (stereo not given) was tested, and the growth was 56.1% (inactive). For `CCCCCCOC(=O)CC1=C(C)/C(=C/c2[nH]c(-c3ccc[nH]3)cc2OC)N=C1C`, the growth was -59.7% (active). In the case of `CC(=O)Nc1ccc(O)c(C)c1`, the growth was 111% (inactive). In the case of `NC(=S)N/N=C/C(=O)O`, the growth was 37.7% (inactive). In the case of `FC(F)(F)c1cccc(Nc2nc3ccccc3nc2Nc2cccc(C(F)(F)F)c2)c1`, the growth was -12.9% (active). For `[2H]C([2H])([2H])Oc1cccc(/C=C/C(=O)/C=C(/C=C/c2cccc(OC([2H])([2H])[2H])c2OC([2H])([2H])[2H])OB(F)F)c1OC([2H])([2H])[2H]`, the growth was 54.6% (inactive). For `Cn1c2c(cc(S(=O)(=O)c3ccccc3)c1=O)CCc1c-2cnn1-c1ccccc1Cl`, the growth was 91.9% (inactive). For `O=C1OCC2=C1C(c1cccc(C(F)(F)F)c1)c1cc3c(cc1N2CCO)OCO3` (stereo not given), the growth was -5.36% (active). For `CCOC(=O)C1C(=O)C=C(c2cnccn2)CC1c1ccc(OC)c(OC)c1` (stereo not given), the growth was 108% (inactive). With `COc1ccc2c(c1)/C(=C/c1sc(=S)n(Cc3ccco3)c1O)C=N2` the growth was 3.03% (active). `CC1(C(=O)O)CCC(N)(C(=O)O)C1(C)C` (stereo not given) was tested, and the growth was 115% (inactive). With `CCN(CC)CCCNc1ccc(C)c2sc3ccccc3c(=O)c12` the growth was -34.8% (active). With `CNCc1cccc2c1OCCOCCOCCC(C)S(=O)(=O)c1ccc(cc1)-c1cnc(N)c(n1)C(=O)N2` (stereo not given) the growth was 53.1% (inactive). In the case of `Cc1ccc2c(c1)C(C)Cc1c(ncnc1-n1cnc3ccccc31)N2C` (stereo not given), the growth was 30.8% (inactive). In the case of `CCCCCCCCCCCC[S+](C)CC(=O)[O-]` (stereo not given), the growth was -53.1% (active). In the case of `COc1cc(C=Nc2oc(-c3ccccc3)c(-c3ccccc3)c2C#N)cc(CN2CCCCC2)c1O`, the growth was 95.6% (inactive). With `CC/C=C\C[C@H](O)C/C=C1/C(=O)C=C[C@@H]1C/C=C\CCCC(N)=O` the growth was -33.1% (active). `O=C(O)c1cccc([N+](=O)[O-])c1/C=C/c1ccccc1` was tested, and the growth was 102% (inactive). For `CCN1CCN(c2cc(C)nc(NCc3cc(Nc4ccnc5cc(Cl)ccc45)ccc3F)n2)CC1`, the growth was 47.4% (inactive). For `CN1CCN(Cc2ccc(NC(=O)c3cncc(C#Cc4cnc(N)c5ccncc45)c3)cc2C(F)(F)F)CC1`, the growth was 35.5% (inactive). In the case of `C[C@H](NC(=O)[C@@H]1CSSC[C@@H](NC(=O)c2nc3ccccc3cc2O)C(=O)NCC(=O)N1C)c1ccccc1`, the growth was 41.4% (inactive). With `CC1=CC(=O)C=CC1(C)C(Cl)(Cl)Cl` (stereo not given) the growth was 98.4% (inactive). With `CCCCCC(=O)Oc1ccc(/C(=C(\C)c2ccc(OC)cc2)c2ccc(OCCN3CCCCC3)cc2)cc1` the growth was 85.3% (inactive). With `Nc1c(C(=O)Nc2cccc(C(F)(F)F)c2)sc2nc3c(cc12)C(O)CCC3` (stereo not given) the growth was 22.4% (inactive).
